17 molecules from PubChem BioAssay (NCI) can be followed below.

Some test systems named below: T-47D breast; BT-549 breast; MDA-MB-435 melanoma; SW-620 colon; MCF7 breast; HCT-116 colon; HCC-2998 colon; KM12 colon.
What all share (test): NCI-60 one-dose screen, 48 h (100 = growth as untreated, 0 = no growth, -100 = all killed)
Conditions in all cases: 10 µM unless noted

This is part of a sample that, as a whole, favours compounds with a hit. Of some 83,000 tested, about 20% had one in any assay.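 Cell lines were cultured in 96-well plates, exposed to a single compound concentration, and assessed for percent growth 48 hours later.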 A number with no mark means an inactive call. Active and inactive are the calls of the source. Rule for the calls: active = growth percent below 10; inactive = the rest.

On to `O=C1c2cccc3c(-c4ccc(-c5nc6c7ccccc7c7ccccc7c6[nH]5)cc4)ccc(c23)C(=O)N1CCN1CCNCC1`, for which the growth with T-47D breast is 67.5%; with BT-549 breast it was 95.4%; in the experiment with MDA-MB-435 melanoma, 100%; with SW-620 colon, 25.2%; in the experiment with MCF7 breast, -6.7% (active); in the experiment on HCT-116 colon it was -12.3% (active). Further, the growth in the experiment with HCC-2998 colon was 85.5%; with KM12 colon, 21.6%.

As to `C[N+](C)(C)CCOC(OCC[N+](C)(C)C)(c1ccccc1)c1ccccc1`, the growth is 106% in the experiment on T-47D breast; 101% in the experiment on BT-549 breast; 121% in the experiment with MDA-MB-435 melanoma; 103% in the experiment on SW-620 colon; 92.8% with MCF7 breast; 105% with HCT-116 colon. Also, the growth in the experiment on HCC-2998 colon is 97%.

As to `CCOc1cccnc1/C=N/NC(N)=S`, the growth in the experiment on T-47D breast was 71.8%; in the experiment with BT-549 breast, 51.6%; in the experiment with MDA-MB-435 melanoma it was 58.2%; in the experiment with SW-620 colon, 40.8%; in the experiment on MCF7 breast it was 28.8%; in the experiment with HCT-116 colon, 32.6%. The growth in the experiment with HCC-2998 colon was 52.7%; in the experiment on KM12 colon, 36.2%.

As to `COc1ccc(OC)c(/C=C2\COc3ccc(O)cc3C2=O)c1`, the growth was 96.7% with T-47D breast; 93.5% in the experiment with BT-549 breast; 29.1% in the experiment on MDA-MB-435 melanoma; 14.3% in the experiment with SW-620 colon; 19.7% in the experiment on MCF7 breast; 66.9% with HCT-116 colon. The growth is 112% in the experiment on HCC-2998 colon and 60.2% with KM12 colon.

As for `Cc1c(Cl)cccc1NS(=O)(=O)c1ccccc1`, the growth in the experiment with T-47D breast is 109%; in the experiment on BT-549 breast it was 105%; in the experiment with MDA-MB-435 melanoma, 101%; in the experiment with SW-620 colon, 106%; in the experiment on MCF7 breast, 107%; with HCT-116 colon, 104%. Besides, the growth in the experiment on HCC-2998 colon is 109%.

As for `O=C(/C=C/C12c3ccccc3C(c3ccccc31)C1C(=O)N(c3ccc(Cl)cc3)C(=O)C12)c1ccccn1` (stereo not drawn), the growth was -3.33% (active) with T-47D breast; -49.6% (active) in the experiment with BT-549 breast; -29.1% (active) in the experiment with MDA-MB-435 melanoma; -12.4% (active) in the experiment on SW-620 colon; 2.48% (active) in the experiment on MCF7 breast; -69.2% (active) with HCT-116 colon. In addition, the growth with HCC-2998 colon is -87.4% (active).

As to `CCNCCNc1cc(-c2cccc(C(F)(F)F)c2)c(C#N)c2nc3ccccc3n12`, the growth in the experiment with T-47D breast was -72.4% (active); in the experiment on BT-549 breast, -64.6% (active); in the experiment on MDA-MB-435 melanoma, -93.3% (active); in the experiment on SW-620 colon, -67.3% (active); in the experiment with MCF7 breast, -70% (active); with HCT-116 colon, -93.9% (active). For the same molecule, the growth with HCC-2998 colon was -80.9% (active).

As to `CCC(C)NCc1ccccc1` (stereo not drawn), the growth is 89.4% in the experiment on T-47D breast; 95.2% in the experiment on BT-549 breast; 108% in the experiment with MDA-MB-435 melanoma; 101% in the experiment with SW-620 colon; 102% in the experiment on MCF7 breast; 91.8% in the experiment on HCT-116 colon. The growth in the experiment on HCC-2998 colon was 102%.

Consider `COc1ccc2c(c1)/C(=C\c1sc(=S)[nH]c1O)C(C(=O)O)=N2`, for which the growth is 94.3% in the experiment with T-47D breast; 109% with BT-549 breast; 100% in the experiment with MDA-MB-435 melanoma; 95.2% in the experiment with SW-620 colon; 97.7% in the experiment with MCF7 breast; 99.6% with HCT-116 colon. Also, the growth in the experiment on HCC-2998 colon was 103%.

As to `Cn1ncc2c(Nc3ccc(Br)cc3)nc(Nc3ccc(Br)cc3)nc21`, the growth with T-47D breast is 29.1%; with BT-549 breast, 62.5%; in the experiment on MDA-MB-435 melanoma, 33.5%; in the experiment with SW-620 colon it was 52.7%; in the experiment with MCF7 breast, 3.89% (active); in the experiment on HCT-116 colon, 37%.

As for `NC(=O)c1c(NC(=O)c2ccc(C(F)(F)F)cc2Cl)sc2c1CCC(=O)C2`, the growth in the experiment on T-47D breast is -21.2% (active); in the experiment with BT-549 breast it was -33.2% (active); with MDA-MB-435 melanoma, -42% (active); in the experiment on SW-620 colon, -49.7% (active); in the experiment on MCF7 breast, 5.41% (active); with HCT-116 colon it was -56.9% (active). Further, the growth with HCC-2998 colon is -6.6% (active).

Consider `CCOC(=O)c1c(C)nc2c(c1N)/C(=C/c1cc(OC)c(OC)c(OC)c1)C(=O)N2c1ccc(OC)cc1`, for which the growth is 73.2% with T-47D breast; 46.7% with BT-549 breast; 49.5% in the experiment on MDA-MB-435 melanoma; 30.9% with SW-620 colon; 14.6% with MCF7 breast; -0.0724% (active) with HCT-116 colon. Further, the results for the growth in the experiment with HCC-2998 colon and in the experiment with KM12 colon were 95.9% and 43.7%, respectively.

As for `Oc1[nH]c2ccccc2c1/C=c1/cc2c(c(-c3ccc(F)cc3)n1)=Nc1ccccc1-2`, the growth in the experiment with T-47D breast is -37.1% (active); with BT-549 breast it was -31.3% (active); with MDA-MB-435 melanoma it was -30.4% (active); in the experiment on SW-620 colon, -10.6% (active); in the experiment on MCF7 breast, -62.4% (active); with HCT-116 colon it was -61.3% (active). Further, the growth in the experiment on HCC-2998 colon was -63.7% (active).

Turning to `C/C(Cc1ccc(Cl)cc1)=C(/c1ccc(Cl)cc1)c1ccc(OCCN(C)C)cc1`, the growth with T-47D breast was 47.9%; in the experiment with BT-549 breast, 103%; in the experiment with MDA-MB-435 melanoma it was 44.6%; in the experiment with SW-620 colon it was -32.4% (active); in the experiment on MCF7 breast it was 11%; with HCT-116 colon, 16.5%. For the same molecule, the growth in the experiment with HCC-2998 colon is 1.6% (active).

Take `O=C(Nc1ccccc1)c1sc(-c2cccc(C(F)(F)F)c2)cc1O`: the growth with T-47D breast was 59.3%; in the experiment with BT-549 breast, 70.8%; in the experiment on MDA-MB-435 melanoma it was 77.9%; in the experiment on SW-620 colon, 76.1%; in the experiment with MCF7 breast, 74.7%; in the experiment on HCT-116 colon it was 67.9%. Moreover, the growth with HCC-2998 colon is 98.2%.

`CC1=CC(=O)C(C(C)C)=CC1=Nc1cc(Br)c(O)c(Br)c1`: the growth was 75.5% with T-47D breast; 26.4% in the experiment with BT-549 breast; -11.7% (active) with MDA-MB-435 melanoma; 27.3% in the experiment on SW-620 colon; 23.2% in the experiment on MCF7 breast; 1.14% (active) in the experiment with HCT-116 colon. Further, in the experiment on HCC-2998 colon, the growth was -43.5% (active).

As to `Nc1ccn(C2OC(F)(CO)C(O)C2F)c(=O)n1` (stereo not drawn), the growth with T-47D breast was 55.3%; in the experiment with BT-549 breast, 44.4%; with MDA-MB-435 melanoma it was 52.9%; in the experiment on SW-620 colon it was 52.1%; in the experiment with MCF7 breast, 21.7%; with HCT-116 colon it was 35.3%. Moreover, the growth with HCC-2998 colon is 48.3%; in the experiment with KM12 colon it was 59.2%.
